Test results from PubChem BioAssay.

What follows are molecules tested against PEG-3 (UniProt Q6IN02) (assay: Peg3 promoter luciferase inhibitors, potency, dose response, cell-based, HeLa, CREF/GAPDH counter-screen panel (AID 624167)). Settings: CREF/GAPDH counter-screens; HeLa PEG-Prom luciferase reporter, overnight, run 1, dose range 1, at 100 µM (top of the series) unless noted.
Chain of PEG-3 (Q6IN02 whole entry, looked up): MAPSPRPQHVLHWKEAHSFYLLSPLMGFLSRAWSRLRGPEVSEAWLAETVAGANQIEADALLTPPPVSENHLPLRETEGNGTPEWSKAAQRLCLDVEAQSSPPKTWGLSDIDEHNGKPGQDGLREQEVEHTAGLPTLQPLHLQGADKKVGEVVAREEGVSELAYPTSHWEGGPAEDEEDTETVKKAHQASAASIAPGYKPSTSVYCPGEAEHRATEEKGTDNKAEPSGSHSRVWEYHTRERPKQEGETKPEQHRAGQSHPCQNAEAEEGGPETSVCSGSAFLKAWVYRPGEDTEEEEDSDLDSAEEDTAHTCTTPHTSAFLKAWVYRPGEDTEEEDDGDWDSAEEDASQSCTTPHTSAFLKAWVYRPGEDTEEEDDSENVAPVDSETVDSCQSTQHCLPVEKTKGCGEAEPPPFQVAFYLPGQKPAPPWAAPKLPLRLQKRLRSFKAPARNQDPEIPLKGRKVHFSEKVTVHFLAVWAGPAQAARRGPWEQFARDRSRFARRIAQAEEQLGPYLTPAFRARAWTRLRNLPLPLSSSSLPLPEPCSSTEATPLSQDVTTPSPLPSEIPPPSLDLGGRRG

First: CCSc1nc2ccccc2n1C(=O)/C=C\c1ccc(OC)c(OC)c1
Second: COc1ccc(C(=O)Nc2nc3ccccc3s2)c(OC)c1
The inhibition of the first is lower: 99.4% for the first, 101% for the second.

Compared with `OCCNc1c2ccccc2nc2ccccc12`, `COc1ccccc1C(=O)Nc1nc2ccccc2[nH]1` is lower in inhibition: 99.6% for the first, 99.2% for the second.

First: Fc1ccc(-c2nnc(NC3=NCCCCC3)o2)cc1
Second: Cc1ccc(-c2nc(-c3ccccn3)no2)cc1
The inhibition of the first is lower: 94.9% for the first, 99.3% for the second.

First: COc1cccc(OC)c1C(=O)Nc1cc(C)nn1-c1nc2ccccc2[nH]1
Second: COc1cc(SC)ccc1C(=O)Nc1nc2ccccc2[nH]1
The inhibition of the first is lower: 37.6% for the first, 99.2% for the second.

First: Nc1ccc(-c2nc3ccc(C(=O)O)cc3s2)cc1
Second: CCOc1ccc(OCc2cccc(C(=O)O)c2)cc1
The inhibition of the first is higher: 98.2% for the first, 91.5% for the second.

Going from `CC(=O)N1CCCC(c2cc(C(=O)Nc3ccccc3)no2)C1` (stereo not given) to `Cc1ccccc1OCC(=O)Nc1cccc(C(=O)O)c1`, the inhibition falls from 100% to 99.1%.

Compared with `CN(C(=O)COC(=O)/C=C/c1cccc([N+](=O)[O-])c1)C1CCS(=O)(=O)C1` (stereo not given), `CC(=O)Nc1ccc(NC(=O)c2nc(S(=O)(=O)Cc3cccc(C)c3)ncc2Cl)cc1` is higher in inhibition: 47.5% for the first, 102% for the second.

First: CCCCC(=O)NC(c1ccc(OC)cc1)c1ccc2cccnc2c1O (stereo not given)
Second: CC(=O)NC(c1ccc(N(C)C)cc1)c1cc(Cl)c2cccnc2c1O (stereo not given)
The inhibition of the first is lower: 73.4% for the first, 76.1% for the second.

First: COCCn1c(C)cc(C(=O)CSc2nnc(C)s2)c1C
Second: CCCn1c(C)cc(C(=O)CN2C(=O)c3ccccc3S2(=O)=O)c1C
The inhibition of the first is lower: 96.1% for the first, 97.5% for the second.

Compared with `Cc1ccc(-c2cc3c(nn2)-c2ccccc2C3=O)cc1`, `COc1ccc(-c2nc(-c3ccccn3)no2)cc1` is higher in inhibition: 98.6% for the first, 99.7% for the second.

First: C=C1CC(COc2ccc3c(C)c(Cl)c(=O)oc3c2)(c2ccccc2)OC1=O (stereo not given)
Second: CCOc1ccc2c(ccc(/C=C/c3cc(C)c4cccnc4c3O)[n+]2C)c1
The inhibition of the first is lower: 99.6% for the first, 101% for the second.

Compared with `COc1cc(SC)ccc1C(=O)Nc1ncc(C)s1`, `CC(=O)CSc1ccc(-c2nc3cc(C)c(C)cc3[nH]2)cn1` is higher in inhibition: 95.5% for the first, 102% for the second.

Compared with `CCN(CCO)c1ccc(N=Nc2cc(C)[nH]n2)cc1`, `CN(C)c1ccc(Nc2nc(N)c3ccccc3n2)cc1` is higher in inhibition: 95.5% for the first, 97.9% for the second.

Going from `C(=Cc1cnc2ccccc2n1)c1ccc2c(c1)OCO2` to `O=C(/C=C\Nc1ccc2c(c1)OCO2)c1ccccn1`, the inhibition rises from 94.6% to 102%.

Compared with `Brc1ccc(N/N=C(/N=Nc2nn[nH]n2)c2ccccc2)cc1`, `O=C(CNC(=O)C(c1ccccc1)c1ccccc1)N/N=C/c1ccc(O)cc1O` is lower in inhibition: 100% for the first, 53.4% for the second.

First: Cc1csc(NC(=O)c2cn3ccccc3n2)n1
Second: CCOC(=O)Cc1csc(NC(=S)NC(=O)c2ccc(Cl)cc2)n1
The inhibition of the first is higher: 99% for the first, 77.7% for the second.

Going from `O=C(Nc1cccc(C(=O)O)c1)Nc1ccc2c(c1)OCO2` to `CC1CCN(c2ccc(-c3cccc(NC(=O)C(F)(F)F)c3)nn2)CC1`, the inhibition falls from 95.9% to 93.8%.

Going from `C/C(=N\NC(=O)c1cc(C2CC2)nc2ccccc12)c1ccc(O)cc1O` to `CCCCCCCn1c(=N)n(CC(=O)c2ccco2)c2ccccc21`, the inhibition rises from 59.9% to 102%.

Compared with `CCCCCCCNC(=O)C1(CC2CC(c3cccc(Br)c3)=NO2)CCNCC1` (stereo not given), `CC1CCCN(c2ncnc3c2cnn3-c2ccc(Cl)cc2)C1` (stereo not given) is lower in inhibition: 99.6% for the first, 98.9% for the second.

In the case of `CCn1nc(C)cc1-c1nnc(Sc2ncc([N+](=O)[O-])s2)n1C`, the inhibition is reported as 102%.

For `CS(=O)(=O)Nc1cccc(NC(=O)C2Cc3c(-c4cccc(F)c4)ccnc3O2)c1` (stereo not given), the inhibition was 77.9% [run 1, dose range 1, at 50 µM].
